Results from the OligoGym collection.

The sequences below were run against CTCFL (assay: pooled miR-30 sensor sort-seq; sequence = guide strand). Settings: shRNA.
Further: reference of the scale not given here.

Sequence | sensor-assay potency score (higher = more potent)
TTGTATAAAAACATTTGTCTTT | -0.651
TTGAATTTGAAACTGTGAGAAC | -1.1
TTGAGGAGCATTTCACACCTTA | 0.0619
TTTAGAAGTTGCTTCTGTCGGA | 0.605

What follows are sequences tested against CTDSP1 in the same assay as above. Settings: shRNA.

Sequence | sensor-assay potency score (higher = more potent)
TACAGCATTGTCTGGATGGAAG | -1.6
TTGTCCAGGATGAGCACCCGCC | -0.921
TTGGACTGGGGTCTTAGGGATG | -1.55
TCCAGGTCGATGACCACGCAGA | -1.79
TATTGGACTGGGGTCTTAGGGA | -0.481
TCGATGACCACGCAGATCTTGT | -1.32
TAGACCTGGTGGACCACCCCAT | -0.5
TTCACTGGCTTGAAGGAGCTGT | 0.427
TTTGAAGGCACTGACACGGGGC | 0.517
TTGTTCACTGGCTTGAAGGAGC | -0.757
TGAGCACTGAGTACACGTCGTC | -0.158
TACACGTCGTCCACACGGCTGA | -0.19

What follows are sequences tested against CTHRC1 in the same assay as above. Settings: shRNA.

Sequence | sensor-assay potency score (higher = more potent)
TAGCAACATCCACTAATCCAGC | -1.03
TAGAGCACTATTTGAACGCATC | -1.21
TAAATTATAGCTTCAATGGGAA | -0.0923
TAATTCAATGAACTCCATGAAC | -1.24
TTGAATGTGAAATACCAACGCT | -0.453
ATAAATTATAGCTTCAATGGGA | 0.0197
TTAGAGCACTATTTGAACGCAT | -0.079
TCTTTGTAAATGTACACTCCGC | -0.893
ATGAACTCCATGAACACTGCTT | 0.166
TTTGTAAATGTACACTCCGCAA | -1.33

The sequences below were run against CTLA4 in the same assay as above. Settings: shRNA.

Sequence | sensor-assay potency score (higher = more potent)
TTTCTTTAGCATTTTGCTCAAA | -0.998
TTTTCTTTAGCATTTTGCTCAA | -0.539
TTGCTTTGCAGAAGACAGGGAT | 0.337
TTTTCTTTAGCAATTACATAAA | -1.29
TCAATTACATAAATCTGGGTTC | -0.428
TTCTTTAGCATTTTGCTCAAAG | -0.747
TTTCACATTCTGGCTCTGTTGG | -0.615
TTGCTCAAAGAAACAGCTGTGA | -0.0499
TACATGAGCTCCACCTTGCAGA | -0.733
TTCACTTGATTTCCACTGGAGG | -0.709
TTTAGCAATTACATAAATCTGG | 0.216
TCATCTAGGAAGGTCAACTCAT | -0.426
TTAGCAATTACATAAATCTGGG | -0.222
TACTCACACACAAAGCTGGCGA | 0.197
